Laboratory results from PubChem BioAssay (NCI).
Compounds without any hit were thinned out: in the full panel of roughly 83,000, 20% have a hit.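 Single-concentration screen, 48 h exposure, 96-well plates. Endpoint: percent growth. Below 10 = active.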

Key:
Test in all cases: NCI-60 one-dose screen, 48 h (100 = growth as untreated, 0 = no growth, -100 = all killed)
[1] = tested on: NCI-H460 lung; settings: 10 µM unless noted
[2] = tested on: 786-0 renal; settings: 10 µM unless noted
[3] = tested on: COLO 205 colon; settings: 10 µM
[4] = tested on: MALME-3M melanoma; settings: 10 µM unless noted
[5] = tested on: RXF 393 renal; settings: 10 µM unless noted
[6] = tested on: SF-295 CNS; settings: 10 µM unless noted
[7] = tested on: SF-539 CNS; settings: 10 µM unless noted
[8] = tested on: UACC-257 melanoma; settings: 10 µM unless noted
[9] = tested on: HT29 colon; settings: 10 µM unless noted
[10] = tested on: SK-MEL-5 melanoma; settings: 10 µM unless noted
[11] = tested on: SK-MEL-2 melanoma; settings: 10 µM unless noted
[12] = tested on: UO-31 renal; settings: 10 µM unless noted
[13] = tested on: TK-10 renal; settings: 10 µM unless noted
[14] = tested on: ACHN renal; settings: 10 µM unless noted
[15] = tested on: A498 renal; settings: 10 µM unless noted
[16] = tested on: HL-60(TB) leukemia; settings: 10 µM unless noted
[17] = tested on: MOLT-4 leukemia; settings: 10 µM
[18] = tested on: T-47D breast; settings: 10 µM unless noted
[19] = tested on: SW-620 colon; settings: 10 µM unless noted
[20] = tested on: HCC-2998 colon; settings: 10 µM unless noted

Measured: growth

CSc1ccccc1NP1(=O)OCC(C)([N+](=O)[O-])CO1 (centres undefined)
inactive: [1] 101% | [2] 113% | [3] 116% | [4] 120% | [5] 97.6% | [6] 100% | [7] 91.4% | [8] 106% | [9] 105% | [10] 98.2% | [11] 112% | [12] 78.3% | [13] 110% | [14] 97.5% | [15] 110% | [16] 56.7% | [17] 94.4% | [18] 96% | [19] 101% | [20] 104%

CCOC(=O)Nc1cc(Cl)c([N+](=O)[O-])c(NC(=O)OCC)n1
inactive: [1] 109% | [2] 104% | [3] 115% | [4] 99.3% | [5] 99.3% | [6] 101% | [7] 107% | [8] 88.8% | [9] 82.5% | [10] 91.8% | [11] 74.6% | [12] 99.5% | [13] 103% | [14] 53.6% | [15] 93.1% | [16] 38.2% | [17] 79.6% | [18] 82.1% | [19] 71.3% | [20] 103%

NS(=O)(=O)c1nc[nH]c1[N+](=O)[O-]
inactive: [1] 106% | [2] 102% | [3] 113% | [4] 102% | [5] 116% | [6] 108% | [7] 100% | [8] 119% | [9] 93.1% | [10] 101% | [11] 111% | [12] 84.7% | [13] 99.5% | [14] 96.9% | [16] 102% | [17] 102% | [18] 99.8% | [19] 107% | [20] 100%
